Assay outcomes: PubChem, several laboratories
Most compounds without a hit are left out; they make up all but 4.3% or so of the library.
SMARCA2 activ = activators of SMARCA2 function | AID 652017 | actives 1% (n = 370,000) | MG213 cells, MMTV-luciferase reporter, dexamethasone, overnight | activation, % at 9.1 µM; in the data active means activation above about 7.8%;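 further: 0% = vehicle wells and 100% = reference activator wells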
MITF act = increases MITF-driven TRPM1 promoter luciferase signal | SK-MEL-5 TRPM1-promoter luciferase, 24 h; % of positive control, neutral wells = 0 | activation, % at 12.5 µM | actives 0.75% (n = 300,000) | AID 588334;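 active means mean activation of at least 80% with every replicate also reaching 80%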;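 further: 0% = neutral control wells and 100% = parthenolide positive control wells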
esBAF inh = SWI/SNF esBAF complex inhibition; mouse ES cells, Bmi1-luciferase knock-in reporter, 24 h; 100% = twice the neutral-well signal; reporter increase, % at 12.5 µM; actives 2% (n = 350,000); AID 602393; in the data active means activation above about 40%;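 further: 0% = median of the plate's neutral control wells and 100% = double that signal; a rise in the Bmi1 reporter signal indicates esBAF inhibition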
FGF22 binding = FGF22 (human) thermal shift binding. actives 1.5% (n = 340,000). recombinant FGF22 thermal shift, SYPRO orange fluorescence; percent of sucrose octasulfate shift, DMSO zero. activity (Tm shift, normalised), % at 9.99 µM. AID 651658. Q9HCT0;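 active means mean Tm shift, scaled 0 neutral to 100 positive control, at about 1.3% or above, every replicate too, limit read from the data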
Target sequence (Q9HCT0 whole entry, looked up): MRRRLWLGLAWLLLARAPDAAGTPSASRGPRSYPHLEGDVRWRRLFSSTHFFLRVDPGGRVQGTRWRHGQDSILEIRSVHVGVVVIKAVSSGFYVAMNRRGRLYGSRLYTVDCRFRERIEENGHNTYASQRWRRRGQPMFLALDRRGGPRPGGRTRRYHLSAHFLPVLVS
Wnt act = activates Wnt/beta-catenin signaling in a reporter cell assay | actives 1.2% (n = 300,000) | activation, % at 9.35 µM | activator, plate reader | AID 743398; in the data active means activation above about 30%, passing the limit was not always enough;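 further: 0% = neutral control wells and 100% = positive control wells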
AF4-AF9 inh = MLL-AF4/AF9 protein interaction inhibition. AlphaScreen, biotin-AF4 peptide binding to FLAG-AF9. actives 0.47% (n = 350,000). P42568. inhibition, % at 10 µM. AID 651704;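 active means every replicate reaching a set inhibition limit, whatever the replicate mean, cut at about 25% in these data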;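 further: 0% = plate neutral control median and 100% = total signal loss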
SMARCA2 act conf = confirmation of SMARCA2 (BRM) function activators; MG213 cells, MMTV-luciferase with dexamethasone, luminescence, overnight; MG213 cells expressing E1A, Rb sequestered; DMSO wells 0%, reference activator 100%; activation, % at 9.1 µM; actives 30% (n = 3,500); shares compounds with SMARCA2 activ;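 active means activation above its plate's cutoff, the mean activation of tested wells plus 3 SD, cut at about 7.9% in these data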
VP16 Luc act = activates GAL4-VP16 luciferase, flagging SMARCA2 activator hits; shares compounds with SMARCA2 activ; HEK293 GAL4-VP16 pG5luc reporter, luciferase luminescence; scaled: DMSO wells 0%, SAHA wells 100%; activation, % at 9.1 µM; actives 41% (n = 3,500);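 active means activation above the solvent-only control well mean plus 3 SD, averaged across control plates, cut at about 5.2% in these data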
The depositor's hits bear a star; ? = inconclusive; . = not tested or not shown; ! = not confirmed by another sample.

SMILES	SMARCA2 activ	MITF act	esBAF inh	FGF22 binding	Wnt act	AF4-AF9 inh	SMARCA2 act conf	VP16 Luc act
COc1ccc(C(=O)NCCCN2CCCC2=O)cc1	8.0*	7.1	11.4	.	.	.	-0.8	0.1
CN(C(=O)/C=C/c1cnc2ccccc2c1)C1CCCCC1	9.9*	4.9	.	42.2	23.6	4.4	12.5*	11.4*
COc1ccccc1-c1ccc2c(c1)O[C@@H](CN(C)Cc1ccc3c(c1)OCO3)[C@@H](C)CN([C@H](C)CO)S2(=O)=O	.	.	-6.7	-0.2	.	2.0	.	.
C=COCCNC(=O)Nc1ccc(Cl)c(Cl)c1	8.2*	-19.9	-1.4	0.1	3.5	2.1	0.8	2.1
COc1cc(/C=C2/SC(=S)N(CC(=O)NC(C)(C)C)C2=O)cc(OC)c1OC	8.0*	-19.9	-2.9	.	-5.9	.	-1.9	-0.8
ClC1(Cl)CC1CSc1nc2ccccc2[nH]1 (stereo not drawn)	2.5	65.5	.	0.7	8.5	-2.7	.	.
Cc1ccc(NC(=O)c2cc(-c3cc(Cl)ccc3O)n[nH]2)cc1C	-4.5	1.3	0.4	-0.2	3.6	-2.8	.	.
C[C@H]1CN([C@@H](C)CO)C(=O)c2cccc(NC(=O)Nc3ccc4c(c3)OCO4)c2O[C@H]1CN(C)CC1CCCCC1	.	.	-2.8	-0.5	.	9.1	.	.
CCOc1ccccc1N1CCN(C(=S)NCc2ccco2)CC1	8.1*	1.9	.	.	.	.	1.3	0.3
Cc1ccc(Nc2c(-c3ccc(N4CCOCC4)cc3)nc3cnccn23)cc1	-1.0	37.8	.	-0.4	-4.8	-35.5	.	.
Cc1ccccc1Nc1nc(N)nc(COC(=O)c2ccc(O)cc2)n1	2.5	13.8	.	.	1.9	.	.	.
CNC(=O)c1cc2c(ccc3ccccc32)o1	9.6*	-1.3	.	0.4	26.1	4.1	6.6	3.5
Nc1ccccc1C(=O)NCc1ccc(Cl)cc1	8.1*	0.7	.	.	.	.	-0.8	0.2
CN(C(=O)COC(=O)Cc1c(F)cccc1Cl)c1c(N)n(Cc2ccccc2)c(=O)[nH]c1=O	9.4*	2.1	-6.7	-0.1	-4.3	0.0	-2.3	2.8
COc1ccc([C@H]2/C=C\CN(C(=O)c3ccc(C)cc3)[C@@H](C)C(=O)N2Cc2ccc(F)cc2)cc1	-1.1	1.9	-9.6	-0.8	-3.0	1.8	.	.
Cc1cc(Cl)nc(-c2ccccc2)n1	-2.9	-0.5	.	0.1	-1.9	0.4	.	.
Cc1ccc(NCCC(=O)c2cccs2)cc1	11.3*	71.6	64.2*	-0.3	-0.2	0.9	7.3	13.7*
Cc1cccc(-c2noc(CCc3ccccc3)n2)c1	10.9*	.	63.4*	-0.1	?	-3.8	3.9	6.7*
Cc1ccc(NC(=S)N/C(=N/S(=O)(=O)c2ccccc2)c2ccccc2)cc1	9.7*!	36.8	54.9*	0.1	-3.3	1.2	5.7	5.8*
C[C@H]1CCCCO[C@@H](CN(C)C(=O)Nc2ccccc2)[C@@H](C)CN([C@@H](C)CO)C(=O)c2cc(NS(=O)(=O)c3ccc(Cl)cc3)ccc2O1	.	.	-1.5	-0.1	.	-1.5	.	.
COc1ccc(CN(C)C[C@H]2Oc3ccc(NS(=O)(=O)c4ccc(C)cc4)cc3CC(=O)N([C@@H](C)CO)C[C@@H]2C)cc1	.	.	-2.6	-0.2	.	0.1	.	.
COc1ccc(OCC(=O)NC(=S)Nc2ccccc2F)cc1	9.8*	0.5	.	0.2	-0.3	-3.6	2.4	0.7
O=C(C[C@H]1C[C@@H]2c3cc(NC(=O)NC4CCCC4)ccc3O[C@@H]2[C@H](CO)O1)NCc1cc(F)ccc1F	.	.	2.3	0.0	.	.	.	.
CN(C)CCCNC(=O)C[C@H]1C[C@H](C(=O)N2CCOCC2)[C@@]2(CCC3CCCC3)c3[nH]c4cc(-c5ccco5)ccc4c3CCN2C1=O	8.2*	5.2	-3.9	-0.2	-4.0	40.6*	-3.8	0.1
COc1ccc(CC(=O)NCC2CCCN(Cc3cccc(C(F)(F)F)c3)C2)cc1 (stereo not drawn)	-3.2	.	2.1	0.1	-0.8	1.0	.	.
